Measured values published in PubChem BioAssay (EPA / NIEHS).
Active and inactive are the calls of the source. How the source made its calls: active means hit-call score of the fitted dose curve at least 0.9, where 1 is the maximum; inactive means score below 0.9.

Experiment: ATG_GATA_CIS: Attagene CIS-FACTORIAL HepG2 Assay for human GATA Binding Protein (AID 2282944)
Settings: HepG2 GATA cis-element reporter, Attagene multiplex mRNA; actives raise or lower the signal
Experimental: ATG_CIS is a cell-based, multiplexed-readout assay that uses HepG2, a human liver cell line, with measurements taken at 24 hours after chemical dosing in a 24-well plate.ATG_GATA_CIS is one of 52 assay component(s) measured or calculated from the ATG_CIS assay. It is designed to make measurements of mRNA induction, a form of inducible reporter, as detected with fluorescence intensity signals by Reverse transcription polymerase chain reaction (RT-PCR) and Capillary electrophoresis technology.Data from the assay component ATG_GATA_CIS was analyzed into 1 assay endpoint. This assay endpoint, ATG_GATA_CIS, was analyzed with bidirectional fitting relative to DMSO as the negative control and baseline of activity. Using a type of inducible reporter, measures of mRNA for gain or loss-of-signal activity can be used to understand the reporter gene at the transcription factor-level as they relate to the gene GATA1. Furthermore, this assay endpoint can be referred to as a primary readout, because this assay has produced multiple assay endpoints where this one serves a reporter gene function. To generalize the intended target to other relatable targets, this assay endpoint is annotated to the dna binding intended target family, where the subfamily is GATA proteins.
Human liver HepG2 cells are transiently transfected with multiple reporter transcription units (MRTUs) in 6-well plates using FuGene 6 reagent (Roche; 3 ml FuGene/1 mg DNA). The MRTU constructs are regulated by a cis-regulating element (promoter). […] A major difference between the CIS and TRANS system is that in CIS activities of endogenous TFs are measured, whereas the TRANS assay evaluates changes in activities of exogenous, chimeric NR-Gal4 proteins. […] At the end of 24 hour incubation, total RNA was isolated using TriZol reagent (Invitrogen). The isolated RNA is then reverse-transcribed using oligo(dT) primer and Mo-MLV reverse transcriptase (Invitrogen) with DNAse I (Ambion) treatment for 30 min. The one-tenth of the produced cDNA was amplified by PCR using Taq DNA polymerase (Invitrogen) and two reporter sequence-specific primers. The PCR products were fluorescently labeled by primer extension with 6-arboxyfluorescein (6-FAM) 5'-labeled reporter sequence-specific primer (2 min at 95 C, 20 s at 68 C and 10 min at 72 C) and these products were digested with 5U of HpaI (New England Biolabs) for 2h at 37 C. The fragments were purified using Qiaquick PCR columns (Qiagen), analyzed on an ABI 3130xL genetic analyzer (Applied Biosystems) with peak positions identified by using a set of X-rhodamine (ROX)-labeled MapMarker1000 molecular weight standards (BioVentures). The raw capillary electrophoresis data was processed using Attagraph software (Attagene).

Row | SMILES | outcome | AC50
1 | Sc1nc(S)nc(S)n1 | inactive | 
2 | COC(=O)c1ccc(C)cc1 | inactive | 
3 | N#Cc1nc(Cl)c(Cl)c(Cl)c1Cl |  | 3.71 µM (active)
4 | Nc1cc([N+](=O)[O-])ccc1O | inactive | 
5 | Clc1cccc(Cl)n1 | inactive | 
6 | C=COCCOCCOCCOC=C | inactive | 
7 | Cc1cc(C2(c3cc(C)c(O)cc3C)OS(=O)(=O)c3ccccc32)c(C)cc1O | inactive | 
8 | Clc1nc(C(Cl)(Cl)Cl)c(Cl)c(Cl)c1Cl |  | 58.8 µM (active)
9 | O=C[C@@H](O)[C@H](O)[C@H](O)CO | inactive | 
10 | CC(C)=CCCC(C)CC=O (stereo not given) | inactive | 
11 | CCCCC(CC)COCCC#N (stereo not given) | inactive | 
12 | CC(=O)OCc1ccc2c(c1)OCO2 | inactive | 
13 | BrC1CCC(Br)C(Br)CCC(Br)C(Br)CCC1Br (stereo not given) |  | 66.3 µM (active)
14 | NNc1nc(-c2ccc(N)cc2)cs1 | inactive | 
15 | CCCC(C)C=O (stereo not given) | inactive | 
16 | CC(=O)/C=C/C1=C(C)CCCC1(C)C | inactive | 
17 | CCCCCCC#CC(=O)OC | inactive | 
18 | C=C[C@@H](C)CCC=C(C)C | inactive | 
19 | NC(N)=NC(=O)c1nc(Cl)c(N)nc1N | inactive | 
20 | Clc1sc(Cl)c(Cl)c1Cl | inactive | 

Row | SMILES | outcome | AC50
21 | Cc1ccc2n[nH]nc2c1 | inactive | 
22 | CC1CCC(C(C)CS)CC1S (stereo not given) |  | 61.1 µM (active)
23 | O=c1[nH]nnc2ccccc12 | inactive | 
24 | CC(C)C1CCC(O)CC1 (stereo not given) | inactive | 
25 | CC[C@]12CCCN3CCc4c(n(c5ccccc45)[C@@](O)(C(=O)OC)C1)[C@@H]32 | inactive | 
26 | C=C(C)C(=O)NCCCN(C)C | inactive | 
27 | CCC(C)(O)CCC=C(C)C (stereo not given) | inactive | 
28 | C=C(C)C(=O)Nc1ccc(Cl)c(Cl)c1 | inactive | 
29 | COc1ccc(OC)c(OC)c1 | inactive | 
30 | NC(=O)c1ccccc1Cl | inactive | 
31 | C[Si](O[Si](C)(C)C)O[Si](C)(C)C | inactive | 
32 | Cc1ccc(O)c(C(C)(C)C)c1 | inactive | 
33 | CN(C)CCCN | inactive | 
34 | NCCCN1CCOCC1 | inactive | 
35 | CC(C)c1cccc(O)c1 | inactive | 
36 | C=CC(C)(CCC=C(C)C)OC=O (stereo not given) | inactive | 
37 | CC1(C)C(=O)N(Br)C(=O)N1Cl | inactive | 
38 | CC(=O)C(=O)O | inactive | 
39 | C[C@]12CC[C@H]3[C@@H](CCC4=CC(=O)CC[C@@]43C)[C@@H]1CC[C@@H]2C(=O)CO | inactive | 
40 | CO[Si](C)(OC)c1ccccc1 | inactive | 
